Laboratory results from PubChem BioAssay (EPA / NIEHS).
Several values for one entry are separate records, joined by “and”; a condition that tells them apart may be missing. Equal entries are not always repeated. Results filed as inconclusive are left out. Activity calls are given as the source filed them. How the source made its calls: active means hit-call score of the fitted dose curve at least 0.9, where 1 is the maximum; inconclusive means response in the unintended direction; inactive means score below 0.9.

Experiments:
[1] = ArunA_CellTiter_hNC: Viability Assessment in the ArunA Biomedical's Oris Neural Crest (hNC) Cell Migration Assay (AID 2283752)
Summary of the method: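 Cytotoxicity endpoint run alongside the migration assay: neural crest cells on Matrigel, 60,000 per well, preincubated 16 h at 37C, treated 72 h; CellTiter Aqueous One signal loss relative to DMSO.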

[2] = ArunA_Migration_hNP: ArunA Biomedical's Oris Neuroprogenitor (hNP) Cell Migration Assay (AID 2283754)
Summary of the method: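 Readout is calcein-AM fluorescence (ex494/em517) of cells migrating into the detection zone, relative to DMSO. hNP1 cells (H9-derived) grown on Matrigel behind stoppers 16 h, then stoppers pulled and chemical applied 72 h; cytochalasin D as control.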

[3] = ArunA_NOG_NucleusCount: ArunA Biomedical's Neurite Outgrowth (NOG) Assay for Nucleus Count (AID 2283756)
Method: ArunA_NOG (Neurite Outgrowth) is a cell-based, image-based assay that uses human H9-derived embryonic differentiated neurons (hNN). Measurements were taken 48 hours after chemical dosing in a 96-well plate.ArunA_NOG_NucleusCount is an assay component measured from the ArunA_NOG assay. It is designed to make measurements of viability related to the number of neurons, using a form of viability reporter, as detected with fluorescence intensity signals by HCS Fluorescent Imaging technology. Data from the assay component ArunA_NOG_NucleusCount was analyzed at the endpoint, ArunA_NOG_NucleusCount, in the positive analysis fitting direction relative to DMSO as the negative control and baseline of activity. […]
(§1) Chemical treatment: Differentiated hNN cells were seeded and immediately exposed to test medium for 48 h. Following chemical exposure, cell bodies were stained with Hoechst 33,258 to quantitate viable neuron count and neurites were labeled with bIII-tubulin/DyLight1 488. High content imaging assessed the neurite outgrowth endpoints: neurite total length per neuron (um), neurite count per neuron, and branch points per neurite using the methods described in (Harrill et al 2010). […] Plates were then loaded into a Cellomics ArrayScan VTI HCS reader high-content imaging system (ThermoFisher Scientific, Waltham, MA) for automated image acquisition and morphometric analyses. […]

[4] = ArunA_NOG_BranchPointsPerNeurite: ArunA Biomedical's Neurite Outgrowth (NOG) Assay for Branch Points Per Neurite (AID 2283759)
Summary of the method: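 Automated image analysis traced neurites (processes >10 um) from valid cell bodies after Hoechst and βIII-tubulin staining. hNN cells from H9 embryonic stem cells, 48 h exposure. Fitted bidirectionally against DMSO.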

[5] = ArunA_NOG_NeuriteLength: ArunA Biomedical's Neurite Outgrowth (NOG) Assay for Neurite Length (AID 2283757)
Method: ArunA_NOG (Neurite Outgrowth) is a cell-based, image-based assay that uses human H9-derived embryonic differentiated neurons (hNN). Measurements were taken 48 hours after chemical dosing in a 96-well plate.ArunA_NOG_NeuriteLength is an assay component measured from the ArunA_NOG assay. It is designed to make measurements of neurite outgrowth related to neurite length, using a form of morphology reporter, as detected with fluorescence intensity signals by HCS Fluorescent Imaging technology. Data from the assay component ArunA_NOG_NeuriteLength was analyzed at the endpoint, ArunA_NOG_NeuriteLength, in the positive analysis fitting direction relative to DMSO as the negative control and baseline of activity. […]
as §1

[6] = ArunA_NOG_NeuritesPerNeuron: ArunA Biomedical's Neurite Outgrowth (NOG) Assay for Neurites Per Neuron (AID 2283758)
Summary of the method: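 Differentiated human H9-derived neurons exposed to chemicals for 48 h from seeding, then stained with Hoechst and βIII-tubulin/DyLight 488. Automated imaging counted neurites (processes >10 um) per valid neuron; loss of signal versus DMSO scored.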

[7] = system: chicken Androgen Receptor (AR), gene 422165; experiment: ATG_chAR_XSP1: Attagene TRANS-FACTORIAL Multi-Species (XSP1) HepG2 Assay for chicken Androgen Receptor (AR) (AID 2283768)
Method: ATG_XSP1_multi-species_TRANS is a cell-based, multiplexed assay created by modifying the existing Attagene TRANS-FACTORIAL system to include a panel of nuclear receptors from some or all the following species: human (Homo sapiens), mouse (Mus musculus), frog (Xenopus laevis), zebrafish (Danio rerio), chicken (Gallus gallus), and turtle (Chrysemys picta). The ECOTOX-FACTORIAL format uses HepG2, a human liver cell line, with measurements taken at 24 hours after chemical dosing in a 24-well plate. Xsp1 included 3 nM 6-alpha-fluorotestosterone to partially stimulate the androgen receptor.ATG_chAR_XSP1 is one of 29 assay components measured or calculated from the ATG_XSP1_multi-species_TRANS assay. It is designed to make measurements of mRNA induction, a form of inducible reporter, as detected with fluorescence intensity signals by Reverse transcription polymerase chain reaction (RT-PCR) and Capillary electrophoresis technology.The assay endpoint ATG_chAR_XSP1 was analyzed in the positive analysis fitting direction relative to DMSO as the negative control and baseline of activity. […] Furthermore, this assay endpoint can be referred to as a primary readout, because this assay has produced multiple assay endpoints where this one serves a reporter gene function. […]

SMILES: CCCCCCCCOC(=O)c1cc(O)c(O)c(O)c1
- outcome [1]: inactive
- AC50 [2]: 1.02 µM (active) and 675 nM (active)
- outcome [3]: inactive
- outcome [4]: inactive

SMILES: O=C(Nc1ccc(Cl)cc1)Nc1ccc(Cl)c(Cl)c1
- outcome [1]: inactive
- AC50 [2]: 1.88 µM (active)
- outcome [3]: inactive
- outcome [4]: inactive

SMILES: CC(C)(c1cc(Br)c(O)c(Br)c1)c1cc(Br)c(O)c(Br)c1
- outcome [5]: inactive
- outcome [6]: inactive
- outcome [7]: inactive

SMILES: Cc1c2ccccc2c(C)c2c1ccc1ccccc12
- AC50 [7]: 8.7 µM (active)
